Drawing on PubChem BioAssay (EPA / NIEHS), this text covers outcome and AC50 for ten compounds.

Molecules are shown by their SMILES. The source made the active and inactive calls. Rule for the calls: active = hit-call score of the fitted dose curve at least 0.9, where 1 is the maximum; inactive = score below 0.9.

Read-out in assay [1]: serum amyloid A (SAA), SAA1 (gene 6288)
Briefly: BSK_CASM3C_SAA: BioMAP Diversity Plus: CASM3C Assay for serum amyloid A (SAA) Biomarker Activity (AID 2283049). As to conditions: primary human coronary artery smooth muscle cells; actives raise or lower the signal.

A short description of assay [2]: BSK_CASM3C_SRB: Viability Assessment in the BioMAP Diversity Plus: CASM3C Assay (AID 2283050). As to conditions: primary human coronary artery smooth muscle cells.
Read-out in assay [3]: Thrombomodulin, THBD (gene 7056)
Briefly: BSK_CASM3C_Thrombomodulin: BioMAP Diversity Plus: CASM3C Assay for Thrombomodulin Biomarker Activity (AID 2283051).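 Note: thrombomodulin protein level measured by ELISA 24 h after dosing.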 The note with it: primary human coronary artery smooth muscle cells; actives raise or lower the signal.

Read-out in assay [4]: Tissue Factor, F3 (gene 2152)
Briefly: BSK_CASM3C_TissueFactor: BioMAP Diversity Plus: CASM3C Assay for Tissue Factor Biomarker Activity (AID 2283052).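 Note: cell surface tissue factor protein level read by ELISA.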 As to conditions: primary human coronary artery smooth muscle cells; actives raise or lower the signal.

Read-out in assay [5]: Interferon-gamma inducible Protein 10 (IP10), CXCL10 (gene 3627)
The experiment in a line: BSK_hDFCGF_IP10: BioMAP Diversity Plus: hDFCGF Assay for Interferon-gamma inducible Protein 10 (IP10) Biomarker Activity (AID 2283053). As to conditions: primary human foreskin fibroblasts; actives raise or lower the signal. The procedure, abridged:
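ELISA quantification of IP-10 after a 24 h chemical exposure of human dermal foreskin fibroblast primary cultures. Both increases and decreases versus DMSO fitted.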

Read-out in assay [6]: Urokinase-type plasminogen activator receptor (uPAR), PLAUR (gene 5329)
Briefly: BSK_CASM3C_uPAR: BioMAP Diversity Plus: CASM3C Assay for Urokinase-type plasminogen activator receptor (uPAR) Biomarker Activity (AID 2283054).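 Note: cell-surface uPAR protein level quantified by ELISA.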 The note with it: primary human coronary artery smooth muscle cells; actives raise or lower the signal.

Read-out in assay [7]: Collagen III, COL3A1 (gene 1281)
Briefly: BSK_hDFCGF_CollagenIII: BioMAP Diversity Plus: hDFCGF Assay for Collagen III Biomarker Activity (AID 2283056). As to conditions: primary human foreskin fibroblasts; actives raise or lower the signal. In a few lines: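 Response relative to DMSO, fitted in both directions, reflects ELISA-measured collagen III in human primary skin fibroblasts 24 h after compound addition.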

Read-out in assay [8]: Interleukin-8 (IL8), CXCL8 (gene 3576)
Briefly: BSK_hDFCGF_IL8: BioMAP Diversity Plus: hDFCGF Assay for Interleukin-8 (IL8) Biomarker Activity (AID 2283058). The note with it: primary human foreskin fibroblasts; actives raise or lower the signal. In a few lines: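 Fibroblast monolayers (human foreskin, hDFCGF) received test chemical for 24 h before ELISA detection of IL-8; either increases or decreases relative to DMSO count as activity.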

Assay [9] can be described thus: BSK_hDFCGF_Proliferation: Cell Proliferation Assessment in the BioMAP Diversity Plus: hDFCGF Assay (AID 2283059).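 Note: curves fitted for both rise and fall of signal versus DMSO baseline.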 As to conditions: primary human foreskin fibroblasts. In a few lines: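 This proliferation readout used SRB total-protein staining of human foreskin fibroblasts […], normalized to DMSO with bidirectional curve fitting.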
Read-out in assay [10]: Macrophage colony-stimulating factor (MCSF), CSF1 (gene 1435)
The experiment in a line: BSK_hDFCGF_MCSF: BioMAP Diversity Plus: hDFCGF Assay for Macrophage colony-stimulating factor (MCSF) Biomarker Activity (AID 2283060). The note with it: primary human foreskin fibroblasts; actives raise or lower the signal. In a few lines: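 fibroblasts (human foreskin, primary), 24 h post-dose; M-CSF by ELISA; bidirectional fit, DMSO = baseline.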

A short description of assay [11]: BSK_hDFCGF_SRB: Viability Assessment in the BioMAP Diversity Plus: hDFCGF Assay (AID 2283061).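 Note: cells exposed to compound for 24 h before the read.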 The note with it: primary human foreskin fibroblasts. In a few lines:
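SRB-based viability read on primary human skin fibroblasts at 24 h: TCA fixation, 0.1% dye, 560 nm. Gain or loss of signal is fitted against the DMSO negative control.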

Read-out in assay [12]: TIMP metallopeptidase inhibitor 1 (TIMP1), TIMP1 (gene 7076)
The experiment in a line: BSK_hDFCGF_TIMP1: BioMAP Diversity Plus: hDFCGF Assay for TIMP metallopeptidase inhibitor 1 (TIMP1) Biomarker Activity (AID 2283062). As to conditions: primary human foreskin fibroblasts; actives raise or lower the signal. The procedure, abridged: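 Bidirectional curve fitting against DMSO baseline yielded this endpoint, based on ELISA detection of TIMP-1 in primary human foreskin fibroblasts exposed to compound for 24 h.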

Read-out in assay [13]: Matrix Metallopeptidase 1 (MMP1), MMP1 (gene 4312)
Briefly: BSK_hDFCGF_MMP1: BioMAP Diversity Plus: hDFCGF Assay for Matrix Metallopeptidase 1 (MMP1) Biomarker Activity (AID 2283064). The note with it: primary human foreskin fibroblasts; actives raise or lower the signal. The procedure, abridged: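 MMP1 levels quantified by ELISA 24 h after dosing human dermal fibroblast cultures, with parallel SRB total-protein staining for overt cytotoxicity. Data fitted in both directions against DMSO baseline.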

Read-out in assay [14]: Vascular cell adhesion molecule 1 (VCAM1), VCAM1 (gene 7412)
Briefly: BSK_hDFCGF_VCAM1: BioMAP Diversity Plus: hDFCGF Assay for Vascular cell adhesion molecule 1 (VCAM1) Biomarker Activity (AID 2283065).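 For AC50: VCAM-1 protein level quantified by ELISA after 24 h chemical exposure.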 As to conditions: primary human foreskin fibroblasts; actives raise or lower the signal. In a few lines: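 Measured after 24 h chemical treatment of primary human skin fibroblasts, VCAM-1 was detected by ELISA and concentration-response analysed in both directions versus DMSO vehicle.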

Read-out in assay [15]: Plasminogen activator inhibitor-1 (PAI1), SERPINE1 (gene 5054)
Briefly: BSK_hDFCGF_PAI1: BioMAP Diversity Plus: hDFCGF Assay for Plasminogen activator inhibitor-1 (PAI1) Biomarker Activity (AID 2283066). As to conditions: primary human foreskin fibroblasts; actives raise or lower the signal. In a few lines: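 PAI-1 levels in human dermal foreskin fibroblasts were quantified by ELISA 24 h after dosing, with gain or loss analysed against DMSO. Overt cytotoxicity was checked by sulforhodamine B total-protein staining in parallel cultures.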

Read-out in assay [16]: Intercellular Adhesion Molecule 1 (ICAM1), ICAM1 (gene 3383)
Briefly: BSK_KF3CT_ICAM1: BioMAP Diversity Plus: KF3CT Assay for Intercellular Adhesion Molecule 1 (ICAM1) Biomarker Activity (AID 2283067). The note with it: primary human keratinocytes with fibroblasts; actives raise or lower the signal. The procedure, abridged:
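Bidirectional curve fitting against a DMSO baseline was applied to ICAM-1 ELISA signal from primary human skin co-cultures harvested 24 h after treatment, with SRB staining of parallel wells for overt cytotoxicity.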

Read-out in assay [17]: Interferon-gamma inducible Protein 10 (IP10), CXCL10 (gene 3627)
Briefly: BSK_KF3CT_IP10: BioMAP Diversity Plus: KF3CT Assay for Interferon-gamma inducible Protein 10 (IP10) Biomarker Activity (AID 2283068). The note with it: primary human keratinocytes with fibroblasts; actives raise or lower the signal. In a few lines: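 Signal is secreted/surface IP-10 by ELISA in a human primary skin co-culture of keratinocytes and foreskin fibroblasts, taken 24 h post-dosing; DMSO served as negative control.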

Read-out in assay [18]: Vascular cell adhesion molecule 1 (VCAM1), VCAM1 (gene 7412)
The experiment in a line: BSK_CASM3C_VCAM1: BioMAP Diversity Plus: CASM3C Assay for Vascular cell adhesion molecule 1 (VCAM1) Biomarker Activity (AID 2283055).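 Note: VCAM-1 protein level quantified by ELISA on the cells.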 The note with it: primary human coronary artery smooth muscle cells; actives raise or lower the signal.

The term AC50 denotes the concentration at which the activity in the assay is half-maximal. `CCOC(=O)C(C)Oc1ccc(Oc2cnc3cc(Cl)ccc3n2)cc1` (centres undefined): the outcome in [1], in [2], in assay [3], in assay [4], in assay [5] and in [6] was inactive. Moreover, the outcome in assay [7], in [8], in assay [10], in [11], in assay [12] and in assay [13] was inactive. For the same compound, the result in assay [14], in assay [15], in assay [16] and in [17] was inactive. Moreover, the concentration at half-maximal activity (AC50) in [9] is 30.6 µM (active).

As for `CCOC(=O)COc1cc(-n2ncc(C(F)(F)F)c(C)c2=O)c(F)cc1Cl`, the outcome in assay [1], in assay [2], in assay [3], in [4], in assay [5] and in [6] was inactive. For the same compound, the result in assay [18], in assay [7], in [8], in [9], in assay [10] and in [11] was inactive. The outcome in [12], in assay [13], in [14], in assay [15], in assay [16] and in assay [17] was inactive.

`C#C[C@]1(O)CC[C@H]2[C@@H]3CCC4=CC(=O)CC[C@@H]4[C@H]3CC[C@@]21CC`: the concentration at half-maximal activity (AC50) in assay [1] is 6.06 µM (active). For the same compound, the result in assay [2], in [3], in [4], in assay [5], in assay [6] and in [18] was inactive. Besides, the outcome in [7], in [8], in assay [9], in assay [10], in [11] and in assay [12] was inactive. Also, the outcome in [13], in assay [14], in [15], in assay [16] and in [17] was inactive.

For the compound `CC(C)(C)[C@@H](O)[C@@H](Cc1ccc(Cl)cc1)n1cncn1`, the outcome in assay [1], in assay [2], in assay [3], in assay [4], in assay [5] and in [6] was inactive. Moreover, the outcome in assay [18], in assay [7], in [8], in assay [9], in assay [10] and in assay [11] was inactive. The result in [12], in assay [14], in [15], in assay [16] and in [17] was inactive. Besides, in assay [13], the AC50 is 1.42 µM (active).

In the case of `CCNc1nc(N)nc(Cl)n1`, the concentration at half-maximal activity (AC50) in [1] was 20 µM (active). Besides, the outcome in [2], in assay [3], in assay [4], in assay [5], in assay [6] and in assay [18] was inactive. The result in assay [7], in [8], in assay [9], in [10], in [11] and in assay [12] was inactive. Further, the result in assay [13], in assay [14], in [15], in assay [16] and in assay [17] was inactive.

For `O=C(Nc1ccc([N+](=O)[O-])cc1Cl)c1cc(Cl)ccc1O`, the concentration at half-maximal activity (AC50) was 1.56 µM (active) in [1]; 0.826 µM (active) in assay [2]; 0.643 µM (active) in assay [3]; 0.148 µM (active) in assay [5]; 0.148 µM (active) in assay [6]; 0.148 µM (active) in assay [7]. Moreover, the concentration at half-maximal activity (AC50) in assay [9] was 0.148 µM (active); in assay [10] it was 0.912 µM (active); in [11] it was 0.063 µM (active); in assay [12], 0.149 µM (active); in assay [13], 0.227 µM (active); in [14] it was 0.148 µM (active). The AC50 is 0.148 µM (active) in [15], 1.24 µM (active) in [16] and 0.148 µM (active) in [17]. Besides, the outcome in [4], in assay [18] and in assay [8] was inactive.

For the compound `CCCOC(=O)c1ccc(C(=O)OCCC)nc1`, the result in assay [1], in assay [2], in assay [3], in assay [4], in [5] and in assay [6] was inactive. Also, the outcome in [18], in [7], in assay [8], in [9], in assay [10] and in [11] was inactive. In addition, the outcome in assay [12], in assay [13], in [14], in assay [15], in [16] and in assay [17] was inactive.

Take `CCOC(=O)C(C)Oc1ccc(Oc2nc3ccc(Cl)cc3o2)cc1` (centres undefined): the outcome in assay [1], in assay [2], in assay [3], in [4], in assay [5] and in assay [6] was inactive. Moreover, the result in assay [18], in [7], in assay [8], in [10], in assay [11] and in assay [12] was inactive. The outcome in [14], in assay [15], in assay [16] and in assay [17] was inactive. In addition, the AC50 was 13.2 µM (active) in [9] and 20 µM (active) in [13].

In the case of `CCCN(CCC)c1c([N+](=O)[O-])cc(C(F)(F)F)c(N)c1[N+](=O)[O-]`, the result in assay [1], in assay [2], in assay [4], in assay [6], in assay [18] and in assay [8] was inactive. Moreover, the AC50 in assay [3] is 3.97 µM (active); in assay [5], 31.3 µM (active); in [7] it was 31.4 µM (active); in assay [9], 26.7 µM (active); in [10], 27.9 µM (active); in [11], 33.3 µM (active). For the same compound, the AC50 in assay [12] was 30.2 µM (active); in assay [13] it was 35.5 µM (active); in assay [14] it was 26.9 µM (active); in assay [15], 20 µM (active); in assay [16] it was 36 µM (active); in [17], 34.7 µM (active).

For `CCN(Cc1c(F)cccc1Cl)c1c([N+](=O)[O-])cc(C(F)(F)F)cc1[N+](=O)[O-]`, the outcome in [1], in [2], in assay [3], in assay [4], in [18] and in [7] was inactive. Besides, the result in assay [8], in [10], in assay [11], in [12], in assay [14] and in [15] was inactive. The result in assay [16] was inactive. Besides, the AC50 was 30.6 µM (active) in assay [5]; 13.2 µM (active) in [6]; 4.89 µM (active) in assay [9]; 9.24 µM (active) in assay [13]; 2.54 µM (active) in assay [17].
